Rows were chosen to be rich in hits. Some 19% of all compounds tested hit in one or more screens of this group.
DT40 TDP1 CPT = DT40-hTDP1 cell growth loss with CPT. chicken DT40 Tdp1-/-;hTDP1 cells + 20 nM CPT, ATP luminescence, 48 h. Potency, µM (highest dose often 46.2 µM), for the others: top-dose activity change, negative = growth inhibition, actives largely listed as inhibitors. 420,000 tested, 12% active; further: potency means the concentration at half of the fitted maximal effect; nearly all actives have a fitted effect of over 55% in size
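Cell growth measured by CellTiter-Glo luminescence after a minimum 48 h, 37 C compound exposure with 20 nM CPT in Tdp1-knockout DT40 cells stably expressing hTDP1, seeded 400/well; qHTS titration format.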
HT1080NT lethal = kills 2HG-producing HT-1080-NT fibrosarcoma cells. HT-1080-NT fibrosarcoma viability, CellTiter-Glo ATP luminescence, 48 h. Potency, µM (doses to about 46.1 µM), inactives show at the top dose activity, negative = less viability, actives largely listed as cytotoxic. 360,000 tested, 1.6% active;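 further: NT is the 2HG producing partner of a matched IDH1 knockdown line; potency means the concentration at half of the fitted maximal effect; 0% = DMSO-treated cells and -100% = media-only wells without cells; nearly all actives have a fitted effect of over 55% in size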
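Luminescent CellTiter-Glo readout after 48 hours of compound exposure at 37 degrees C defined viability of HT-1080-NT cells. Activity was normalized to DMSO wells and cell-free media wells; concentration-response curves were fitted and assigned curve classes.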
TDP1 cell noCPT = qHTS for Inhibitors of human tyrosyl-DNA phosphodiesterase 1 (TDP1): qHTS in cells in absence of CPT; Potency, µM (doses to about 46.2 µM), for the others: at the highest dose activity change, negative = growth inhibition, hits mostly inhibitors; DT40 Tdp1-/- hTDP1 cells, no CPT, ATP luminescence, 48 h; AID 686978, 2013; 420,000 tested, 15% active; further: potency means the concentration at half of the fitted maximal effect; nearly all actives have a fitted effect of over 55% in size
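Readout: luminescence from CellTiter-Glo after 30 min in the dark at RT. Cells: DT40 Tdp1-/- with stable hTDP1, 400/well. Exposure: compounds alone, ≥48 hr, 37 °C.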
IL1B secr inh = blocks inflammasome-driven IL-1 beta release; activity change, % at 57.5 µM; THP-1 LPS/ATP IL-1B secretion, AlphaLISA, 16 h; hits give low values; 360,000 tested, 4.7% active; in the data active means activity change below about -50%; inconclusive means mostly about -30% to -49%
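Secreted IL-1B measured by AlphaLISA bead assay after 16 h compound exposure of THP-1 cells; compounds (final up to 57.5 uM) added 1 h before LPS (250 ng/mL) and ATP (1.25 mM) stimulation; lower signal means less secretion.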
HT1080 IDH1KD tx = toxicity to HT-1080 IDH1 knockdown cells (counter line); HT-1080 IDH1 knockdown viability, ATP luminescence, 48 h; Potency, µM (series often up to 46.1 µM), for inactives: at the top dose activity, negative = toxicity, usual class: cytotoxic; 360,000 tested, 2% active;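 further: potency means the concentration at half of the fitted maximal effect; 0% = DMSO wells and -100% = cell-free medium wells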
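CellTiter-Glo luminescence after 48 h compound exposure at 37 degrees C of IDH1-knockdown HT-1080 cells in 5% FBS RPMI. %Activity scaled between DMSO wells and cell-free media wells, with curves fitted and assigned curve classes.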
An asterisk follows results filed as active; i = inactive; ? = inconclusive; . = no result shown; ! = not active in a repeat; [ ] = another dose, or the depositor's remark. Unless noted, the call rests on the fitted dose curve; in most records, active means well fitted curve in the direction sought with a large enough effect; inconclusive means small, poorly fitted or top-dose-only effect, or another doubt; inactive means no such curve, though single readings can be large; an effect the other way counts as inactive or inconclusive. Unless noted, on the % scale 0 is the no-effect control and ±100 the full control effect.

SMILES	DT40 TDP1 CPT	HT1080NT lethal	TDP1 cell noCPT	IL1B secr inh	HT1080 IDH1KD tx
Cc1ccc(-n2nc(C)cc2NC(=O)COc2cc(C)cc3oc(=O)c4c(c23)CCC4)cc1	?	-6.0%	29.1µM*	-2.1	-20.3%
O=C1NC(=O)C(CCc2ccncc2)(Cc2cccc(Cl)c2Cl)C(=O)N1c1ccc(Br)cc1 (stereo not drawn)	4.61µM*	16.4µM*	5.8µM*	25.9	8.2µM*
O=C(NCCc1ccc(F)cc1)C(=O)NCC(c1cccs1)S(=O)(=O)c1ccc(Cl)cc1 (stereo not drawn)	14.6µM*	.	11.6µM*	.	.
COc1ccc(OC)c([C@@H](O)[C@H](C)N)c1	-26.2%	.	-15.0%	.	.
ClCCN(CCCl)/C(=C\c1ccccc1)c1ccnc2ccccc12	5.62µM*	.	3.55µM*	.	.
C[C@@H]1O[C@@H](O[C@@H]2C=C3CC[C@@H]4[C@H](CC[C@]5(C)[C@@H](c6ccc(=O)oc6)CC[C@]45O)[C@@]3(C)CC2)[C@H](O)[C@H](O)[C@H]1O	0.143µM*	.	0.128µM*	.	.
COC(=O)CSC1=NN1c1cc(C)nc(N)n1	25.6%	-5.1%	9.8%	-5.0	0.7%
CCOc1ccccc1OCC(=O)Nc1ccc(Cl)cc1C(=O)c1ccccc1	-13.5%	-3.5%	-12.0%	3.7	-10.7%
CC12CCC3c4ccc(O)c([N+](=O)[O-])c4CCC3C1CCC2=O (stereo not drawn)	?	-29.9%	?	31.7	-14.2%
Fc1ccc2c(c1)nnn2C1CCN(Cc2nnnn2CCc2ccccc2)CC1	?	-10.8%	?	-24.4	-0.9%
Oc1cc(Cl)cc(Cl)c1Cl	?	-26.4%	-2.9%	-12.0	-2.2%
N=c1c[n+](CC23CC4CC(CC(C4)C2)C3)[n-]o1	-15.4%	0.5%	-5.0%	-19.4	-0.8%
C(#CCN1CCCCC1)CN1CCCCC1	14.0%	?	10.7%	16.5	6.1%
c1ccc(N=Nc2ccccc2)cc1	13.1%	.	4.7%	.	.
CSc1ncc(/C=C2/C(=O)NC(=O)N(C3CCCCC3)C2=O)cn1	-2.3%	-2.0%	7.0%	-13.4	-1.0%
C=CCn1nc(C(=O)N2CCOCC2)cc1-c1sc(NC(=O)c2ccccc2)nc1C	14.6µM*	-5.9%	10.3µM*	63.2	-3.8%
CCCNC(=O)c1c(N)n(Cc2ccco2)c2nc3ccccc3nc12	23.1µM*	11.2µM*	?	-89.5*	?
CCC(c1nnnn1-c1ccc(OC)cc1)N1CCC2(CC1)C(=O)NCN2c1ccccc1 (stereo not drawn)	?	-14.5%	10.3µM*	-24.0	-12.3%
CC(C)c1ccc(NC(=O)Nc2nc(C(N)CCc3ccccc3)cs2)cc1 (stereo not drawn)	5.8µM*	?	4.61µM*	-106.1*	13µM*
Cc1ccccc1-n1c(-c2ccco2)nc2ccccc2c1=O	11.6µM*	-11.8%	9.2µM*	-17.1	-15.7%
CC(C)(C)C(=O)N1Cc2cc(-c3ccccc3)ccc2-n2nncc2C1	16.4µM*	-4.2%	?	6.0	0.9%
CNCC(O)c1cccc(OC(=O)c2ccccc2C)c1 (stereo not drawn)	-15.4%	-22.6%	-24.7%	-13.2	-19.2%
COc1ccc(NC(=O)c2cn(CCC#N)nc2-c2ccc(OC)c(OC)c2)cc1	-16.8%	2.8%	16.7%	7.4	7.3%
O=c1oc2ccccc2n1CSC1=NCCS1	?	?	?	-106.8*	?
Cc1cccc(-c2nc3ccc(C(=O)N4CCC5(CC4)OCCO5)cc3nc2-c2cccc(C)c2)c1	?	?	?	-77.3*	?
SMILES	DT40 TDP1 CPT	HT1080NT lethal	TDP1 cell noCPT	IL1B secr inh	HT1080 IDH1KD tx
Cc1nnc2n1-c1sc(CCc3ccc(CC(C)C)cc3)cc1C(c1ccccc1Cl)=NC2C (stereo not drawn)	?	.	11.9µM*	.	.
COC(=O)[C@@H]1C[C@@]1(C)[C@@H](NP(=O)(c1ccccc1)c1ccccc1)c1ccccc1	?	-5.3%	20.6µM*	29.6	7.3%
CCOP(=O)(OCC)C(NC(=O)c1cccc2ccccc12)C(Cl)(Cl)Cl (stereo not drawn)	?	4.8%	-26.7%	i	6.6%
CC(CN(C)C1CCN(C)CC1)c1ccccc1 (stereo not drawn)	-8.8%	-6.3%	1.6%	-12.3	-2.0%
CC(=NCCCN1CCCCC1)c1c(O)n(Cc2ccccc2)c(=O)[nH]c1=O	-9.7%	-13.6%	-15.6%	-26.9	-7.3%
O=S1(=O)OCCC(c2ccccc2)N1Cc1ccccc1 (stereo not drawn)	?	15.1%	-21.8%	12.3	8.2%
COC(=O)C1=C(C)NC(COC(N)=O)=C(C(=O)OC(C)C)C1c1cccc(Cl)c1Cl (stereo not drawn)	29.9µM*	.	33.5µM*	.	.
c1ccc2c(c1)CSc1ccccc1N2	-13.4%	-22.2%	?	-65.4*	-18.0%
C[C@@H]1CNC(=O)c2c(C(=O)Nc3cccc(Cl)c3)ncn21	20.6µM*	-19.5%	20.6µM*	?	-20.3%
CN1C2CCC1CC(OC(=O)c1cc(Cl)cc(Cl)c1)C2 (stereo not drawn)	14.6µM*	?	?	-24.0	?
c1ccc2c(c1)Sc1ccccc1N2CC1CN2CCC1CC2 (stereo not drawn)	2.66µM*!	-6.8%	6.68µM*	-24.2	-3.9%
O=C(OCc1cc(=O)n2nc(C3CC3)sc2n1)c1ccc(NC(=O)c2ccccc2Cl)cc1	?	.	7.31µM*	.	.
Cc1ccc(Cn2nc(C)c(NC(=O)c3cc(-c4ccc(F)cc4)on3)c2C)cc1	10.3µM*	.	7.31µM*	.	.
COc1cc(C2c3cc4c(cc3CC3COC(=O)C32)OCO4)cc(OC)c1OC (stereo not drawn)	0.0206µM*	0.366µM*	0.0052µM*	45.6	0.231µM*
CCOC(=O)c1ccccc1NC(=O)c1c(O)[nH]c(=O)[nH]c1=O	0.1%	10.6%	-13.7%	6.5	4.7%
COc1ccccc1N1CCN(Cc2ccc3c(c2)OCO3)CC1	-2.6%	-1.0%	?	12.1	?
CC1(C)NC(=S)C(C)(C)N1N=O	7.6%	0.6%	-2.0%	0.0	1.0%
Cc1cccc(NC(=O)c2ncn3c2C(=O)NC[C@@H]3C)c1	-4.3%	-3.5%	?	-17.6	11.8%
C[C@@H](C(=O)OC1C[C@H]2CC[C@@H](C1)N2C)c1ccc(Br)cc1 (stereo partly drawn)	29.9µM*	.	26.6µM*	.	.
